52 molecules from ChEMBL document CHEMBL3988442, “University of Dundee, Small-Polar-MMV Screening Library” (2021) can be followed below.

In all, about 38,000 compounds went through this assay and about 1,200 (3.2%) showed an effect of 50% or more. The median lay at about -58%. Shown is part of a subset that was picked to be rich in strong results.

The subject of this experiment is Plasmodium falciparum. The experiment is described as follows: Calibr Malaria Delayed Death Assay SOP. It is filed as functional, organism-based. More on the design: scale not given: in the data most compounds retested in dose-response had high values. The settings on record: concentration 4.99e-06 (unit not given; other assays of the set use mol/L).
As to `CC(C)c1nnc(CN2CC(n3cccn3)Cc3ccccc32)o1` (configuration not stated), the “Percent Effect” value is given as -227.8%.

For `COCCOCC(=O)NC1CCN(c2ccccn2)CC1`, the “Percent Effect” value is listed as -21.4%.

With `Nc1cc(-c2ccc(C(=O)O)cc2O)c2cc[nH]c2n1`, the “Percent Effect” value turned out to be -36.07%. Turning to `CC(C)c1ncc(C(=O)N2CCOCC2CC(=O)c2ccco2)s1` (configuration not stated), the “Percent Effect” value is -45.87%. Turning to `Cc1nc(N2CCCC2)nc2c1CCN(Cc1nccn1C)CC2.O=C(O)C(F)(F)F`, the “Percent Effect” value is given as -65.41%. Consider `CC(C)CN(Cc1ccccn1)Cc1ccccc1C(=O)O`, for which the “Percent Effect” value is reported as -129.3%. The same measure for `Cc1cc(-n2cccn2)ccc1CN1CCC(O)(CN2CCCCC2)C1` (configuration not stated): 60.7%; for `O=C(C1CCOCC1)N1C[C@H]2CCC[C@@]2(COc2cccnc2)C1.O=C(O)C(F)(F)F`: -16.46%.

Consider `CCN1CC2(CCN(C(=O)N(C)C)CC2)COc2ccccc2S1(=O)=O`, for which the “Percent Effect” value is -20.19%. In the case of `O=C(O)C(F)(F)F.c1cnc(N2CCC3(CN(CC4CCOC4)C3)C2)nc1` (configuration not stated), the “Percent Effect” value turned out to be -18.8%. The same measure for `CCc1nc(CC2CN(c3ncnc4sc(C)c(C)c34)CCO2)no1` (configuration not stated): -116.3%; for `Cc1ccc2nc(C(=O)N3CC(c4cccnc4)C3)cn2c1`: -27.83%. The same measure for `Cc1ccc(CN(CCCO)Cc2nc3ccccc3[nH]2)s1`: -85.6%; for `CS(=O)(=O)NC1CCN(CCc2ccccc2)CC1`: -29.4%. On to `CN(Cc1cnc(N)nc1)CC1CCCN(CCc2ccc(Cl)cc2)C1` (configuration not stated), for which the “Percent Effect” value is -42.11%. With `c1ccc(CN2CCC(NCCSc3cnn[nH]3)CC2)cc1` the figure was -21.85%; with `CC(C)[C@H]1CN(c2ccnc(N)n2)C[C@@H]1NC(=O)C1(C#N)CCOCC1`, -66.36%. As for `CN1CCN(c2ccc(F)cc2C(N)=O)CC1`, the “Percent Effect” value is on record as -109.6%. The same measure for `Cc1[nH]c2ccc(CNC3CCN(Cc4ccccn4)CC3)cc2c1C`: 93.27%. For the molecule `CCN(CC)CCn1cnc(-c2ccccc2)c1-c1cnc(C)s1`, the “Percent Effect” value turned out to be 52.89%.

For `O=C(c1cc(Cl)ccc1OC1CCN(C2CCCC2)CC1)N1CCCO1`, the “Percent Effect” value is reported as 51.12%. On to `CC(O)CN1CCN(Cc2cccc(C(=O)N(C)C)c2)CC1` (configuration not stated), for which the “Percent Effect” value is reported as -48.6%.

In the case of `O=S(=O)(Cc1c(F)cccc1Cl)NCCCN1CCCCCC1`, the “Percent Effect” value is given as 47.99%.

Take `CN(C)[C@@H]1CCN(c2ncccn2)[C@H]1Cc1ccncc1.O=C(O)C(F)(F)F.O=C(O)C(F)(F)F`: the “Percent Effect” value is -10.95%. In the case of `Fc1ccc(CN2CCC3(CC2)CCN(c2ncccn2)CC3)cc1.O=C(O)C(F)(F)F.O=C(O)C(F)(F)F`, the “Percent Effect” value stood at 52.71%. Regarding `O=C(CCNS(=O)(=O)c1ccc(F)cc1)NCc1ccoc1`, the “Percent Effect” value is given as -96.77%. In the case of `CC1c2ncc(CN3CCN(C)CC3)n2CCN1Cc1ccccn1.O=C(O)C(F)(F)F.O=C(O)C(F)(F)F.O=C(O)C(F)(F)F.O=C(O)C(F)(F)F` (configuration not stated), the “Percent Effect” value was -124%. `CN(Cc1ncc(C(C)(C)C)o1)C1CCCN(c2cccnn2)C1` (configuration not stated): the “Percent Effect” value is recorded as -55.67%. As for `CCOc1ccnc(N2CCCN(c3nc(CC)ns3)CC2)n1`, the “Percent Effect” value was -65.97%. With `Cc1cc(C)nc(N2CCCC(C(=O)Nc3n[nH]c(C(C)C)n3)C2)n1` (configuration not stated), the “Percent Effect” value stood at -27.75%.

On to `COC[C@H]1CN(CC2CC2)C(=O)[C@@H]2CCN(Cc3ccoc3)CC[C@H]12.O=C(O)C(F)(F)F`, for which the “Percent Effect” value is -86.79%. For `COCCNC(=O)Cn1cc(NC(=O)c2cccc(Cl)c2Cl)cn1`, the “Percent Effect” value was -59.07%. Turning to `CC(Nc1nc(-c2ccccc2)nc2c1CCNCC2)c1cccnc1` (configuration not stated), the “Percent Effect” value worked out at 90.56%. With `CS(=O)(=O)CCCNC(=O)NC1CC(c2cccc(Cl)c2)C1` (configuration not stated) the figure was -17.33%; with `Clc1cccnc1N1CCC(C2CCN(Cc3cccnc3)CC2)C1` (configuration not stated), -53.88%; with `Cc1nn(C)c(C)c1C1COCCN1c1ncncc1Br` (configuration not stated), -86.62%. In the case of `CO[C@H]1CN(CC2CCOCC2)[C@@H]2CCCO[C@H]12.O=C(O)C(F)(F)F`, the “Percent Effect” value is listed as -55.37%. As to `CNS(=O)(=O)c1cccc(C(C)NCc2ccc(F)cc2F)c1` (configuration not stated), the “Percent Effect” value was -6.511%. On to `CC(NCc1ccc(OCC(N)=O)cc1)c1ccc2c(c1)CCCC2` (configuration not stated), for which the “Percent Effect” value is 72.97%.

On to `Cn1ccnc1CCC1CCCCN1Cc1nccn1C` (configuration not stated), for which the “Percent Effect” value stood at 23.43%.

As to `O=C(c1cn(-c2ccccc2Cl)nn1)N1CCN(CCO)CC1`, the “Percent Effect” value is listed as -52.43%. Take `O=C(O)C(F)(F)F.c1ccc(NC[C@@H]2CCC[C@@H]3CN(Cc4cc[nH]n4)C[C@@H]32)nc1`: the “Percent Effect” value is -36.14%.

For the molecule `CN1CCN(Cc2ccccc2Oc2nccc3occc23)CC1`, the “Percent Effect” value came out at 77.3%. Regarding `O=C(NCCNC(=O)c1ccc(Br)cc1)c1ccc(O)cc1`, the “Percent Effect” value was determined as 27.41%. For the molecule `COc1c(CNCCc2c[nH]c3cc(F)ccc23)c(C)nn1C`, the “Percent Effect” value was 49.69%. With `O=C(NCc1ccco1)[C@@H]1CC[C@@H]2[C@@H](CCN2CC2CC2)O1.O=C(O)C(F)(F)F`, the “Percent Effect” value is reported as 7.283%.

In the case of `CN1CCCN(c2nccc(-c3c[nH]c4ccc(Br)cc34)n2)CC1`, the “Percent Effect” value is listed as 40.41%. Regarding `Cc1cc(C)c2nc(CN3CCCC(c4cc[nH]n4)C3)cc(O)c2c1` (configuration not stated), the “Percent Effect” value is 52.56%. With `CCC1CN(C(=O)c2ccccc2C(C)=O)CCN1C(C)C` (configuration not stated), the “Percent Effect” value is listed as -70.36%. Take `COc1cc(CNC(C)c2cccc(Cl)c2)cc(OC)c1OC` (configuration not stated): the “Percent Effect” value is 62.46%. With `Cc1ccc(F)c(S(=O)(=O)N2CCCC2c2ccncc2)c1` (configuration not stated) the figure was -74.84%. As to `CCC(NC(=O)CCCN1CCCCC1)c1cn2cccnc2n1` (configuration not stated), the “Percent Effect” value was -61.92%.
